Records with an inconclusive call do not appear. Where a call stands in place of a potency, no number is given. The source made the active and inactive calls. The call rests on the fitted dose curve; in most records, active means well fitted inhibition curve with a large enough effect; inconclusive means small, poorly fitted or top-dose-only effect; inactive means no such curve, though single readings can be large or run the other way.

The assay in a line: qHTS assay for measurement of the activity of small molecule inhibitors on Zika virus induced Caspase-3 activity in human iPSC derived neural progenitor cells (hNPCs) (AID 1224857). Further: nearly all actives have a fitted effect of over 65% in size. Conditions: hNPCs ZIKV-induced caspase-3/7, Caspase-Glo luminescence, 6 h; series mostly up to 45.7 µM. An outline of the steps:
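Human iPSC-derived neural progenitor cells pretreated 1 hr with compounds, then infected with Zika virus (2 FFU/cell) for 6 hours at 37 C. Caspase-3/7 measured by Caspase-Glo luminescence; % inhibition calculated from induction scaled to uninfected (0%) and infected (100%) wells.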
In the case of `CC(C)c1cnn2c(NCc3ccccc3)cc(N[C@@H](CO)[C@H](O)CO)nc12`, the Potency result is “inactive”.
For the compound `COc1cc2c(Nc3ccc(NC(=O)c4ccccc4)cc3)ncnc2cc1OCCCN1CCOCC1`, the Potency entry was “inactive”.
On to `CCn1cc(-c2ccnc3[nH]c(-c4cccc(CN(C)C)c4)cc23)c(-c2ccc(NC(=O)N(C)C)cc2)n1`, for which the Potency entry is “inactive”.
As for `CC(C)c1noc(N2CCC(COc3ccc(-c4ccc(S(C)(=O)=O)cc4)nc3)CC2)n1`, the Potency entry was “inactive”.
As to `COc1c(N2C[C@@H]3CCCN[C@H]3C2)c(F)cc2c(=O)c(C(=O)O)cn(C3CC3)c12`, the Potency result was “inactive”.
As to `C[C@@]12O[C@@H](C[C@]1(O)CO)n1c3ccccc3c3c4c(c5c6ccccc6n2c5c31)CNC4=O`, the Potency entry is “inactive”.
As for `O=C(O)CO.[NH2-].[NH2-].[Pt+2]`, the entry is “inactive”.
Take `Nc1ncnc2c1c(-c1cccc(OCc3ccccc3)c1)cn2C1CC(CN2CCCC2)C1` (centres undefined): the Potency result was “inactive”.
Turning to `N#CCNC(=O)c1ccc(-c2ccnc(Nc3ccc(N4CCOCC4)cc3)n2)cc1`, the Potency entry is “inactive”.
On to `CCN(CC)CCNC(=O)c1ccc2nc(-c3ccccc3)c(-c3ccc(CN4CCC(n5c(=O)[nH]c6ccccc65)CC4)cc3)nc2c1`, for which the Potency entry was “inactive”.
On to `COc1cc2nccc(Oc3ccc(NC(=O)C4(C(=O)Nc5ccc(F)cc5)CC4)cc3)c2cc1OC`, for which the Potency result was “inactive”.
Regarding `Cc1nc2ccc(CN(C)c3ccc(C(=O)N[C@@H](CCC(=O)O)C(=O)O)s3)cc2c(=O)[nH]1`, the Potency entry was “inactive”.
With `CN(c1ncccc1CNc1nc(Nc2ccc3c(c2)CC(=O)N3)ncc1C(F)(F)F)S(C)(=O)=O`, the Potency entry was “inactive”.
Turning to `Cn1cc(-c2ccncc2)c(-c2ccc(OCc3ccc4ccccc4n3)cc2)n1`, the Potency result was “inactive”.

These data come from PubChem BioAssay (NCATS).
